# In the supplement of paper PMC4683952:
# Where a name gives a salt, the structure may show the parent alone. Among all 1,200 compounds or so, about 50 (4%) showed activity. No stated cut-off is given here; in the data, all actives reach 1.3 or more but so do some inactives. Many of the other results were omitted from the sample, so actives are more common in it than they were.
# System: Lgr5 (MarsCy1-Lgr5-EGFP, U2OS)
# Assay: cell-surface Lgr5 expression (SCi1 fluorescence, background-subtracted) relative to WT DMSO (fold of DMSO control); higher = more Lgr5 at the plasma membrane, active = hit call of the paper
# Details: U2OS MarsCy1-Lgr5-EGFP stable; treatment time: overnight; 16 µM; library: Johns Hopkins Clinical Compound Library
row,Structure (SMILES),cell-surface Lgr5 expression
1,COc1cc(C2c3cc4c(cc3C(O)C(CO)C2C(=O)O)OCO4)cc(OC)c1OC.COc1cc(C2c3cc4c(cc3C(O)C(CO)C2C(=O)O)OCO4)cc(OC)c1OC.COc1cc(C2c3cc4c(cc3C(O)C3COC(=O)C23)OCO4)cc(OC)c1OC.COc1cc(C2c3cc4c(cc3C(O)C3COC(=O)C23)OCO4)cc(OC)c1OC (stereo unspecified) [Podophyllum resin],1.55 (active)
2,CC(N)C(O)c1ccccc1 (stereo unspecified) [Norephedrine Hydrochloride (Phenylpropanolamine)],1.19 (inactive)
3,C=C[C@H]1CN2CC[C@H]1C[C@@H]2[C@@H](O)c1ccnc2ccccc12 [Cinchonine sulfate],1.25 (inactive)
4,CCN(CC)C(=O)N[C@H]1C=C2c3cccc4[nH]cc(c34)C[C@H]2N(C)C1 [Lisuride],1.1 (inactive)
5,[S]=[Sb][S][Sb]=[S] [Antimony (III) sulfide],1.26 (inactive)
6,NC(=O)CN1CC(O)CC1=O (stereo unspecified) [Oxiracetam],1.36 (active)
7,COc1ccc(O)c(C(C)(C)C)c1.COc1ccc(O)cc1C(C)(C)C [Butylated hydroxyanisole],1.15 (inactive)
8,C=CCN1C[C@H](C(=O)N(CCCN(C)C)C(=O)NCC)C[C@@H]2c3cccc4[nH]cc(c34)C[C@H]21 [Cabergoline],0.958 (inactive)
9,ClC1=C(Cl)C2(Cl)C(CBr)CC1(Cl)C2(Cl)Cl (stereo unspecified) [Bromocyclen],1.24 (inactive)
10,C[C@]12Cc3c[nH]nc3C[C@@H]1CC[C@@H]1[C@@H]2CC[C@@]2(C)[C@H]1CC[C@]2(C)O [Stanozolol],1.03 (inactive)
11,"C[C@]12CC[C@H](O)CC1=CC[C@@H]1[C@@H]2CC[C@]2(C)C(=O)CC[C@@H]12 [Prasterone (DHEA, dehydroepiandrosterone)]",1.33 (active)
12,C=C1C[C@@H]2[C@H](CC[C@]3(C)C(=O)CC[C@@H]23)[C@@]2(C)C=CC(=O)C=C12 [Exemestane],1.48 (inactive)
13,"C[C@]12CCC(=O)C(O)=C1CC[C@@H]1[C@@H]2CC[C@]2(C)C(=O)CC[C@@H]12 [Formestane (4-Androsten-4-ol-3,17-dione)]",1.18 (inactive)
14,C[C@]12CC[C@H](O)CC1=CC[C@@H]1[C@@H]2CC[C@]2(C)C(=O)CC[C@@H]12 [Prasterone (dehydroisoandrosterone)],1.09 (inactive)
15,C=CCN=C=S [Allyl isothiocyanate],0.99 (inactive)
16,N[C@@H](Cc1ccc(N(CCCl)CCCl)cc1)C(=O)O [Melphalan],1.14 (inactive)
17,CN(C)C(=O)Oc1cc(OC(=O)N(C)C)cc(C(O)CNC(C)(C)C)c1 (stereo unspecified) [Bambuterol],1.21 (inactive)
18,CC(C)(C)NCC(O)c1ccccc1Cl (stereo unspecified) [Tulobuterol],1.42 (active)
19,C1CN1c1nc(N2CC2)nc(N2CC2)n1 [Triethylenemelamine],1.39 (inactive)
20,[O-][n+]1ccccc1[S-].[O-][n+]1ccccc1[S-].[Zn+2] [Pyrithione zinc (1-Hydroxypyridine-2-Thione Zinc Salt)],0.923 (inactive)
21,CN1C[C@H](C(=O)N[C@]2(C)O[C@@]3(O)[C@@H]4CCCN4C(=O)[C@H](Cc4ccccc4)N3C2=O)C[C@@H]2c3cccc4[nH]cc(c34)C[C@H]21 [Dihydroergotamine methanesulfonate],0.612 (inactive)
